# Results reported in publication PMC7862700, “An all-to-all approach to the identification of sequence-specific readers for epigenetic DNA modifications on cytosine”.
# Assays:
# Experiment in all cases: DAPPL (digital affinity profiling via proximity ligation, sequencing); 10 mM Tris-HCl pH 7.5, 50 mM NaCl, 1 mM DTT, 4% glycerol, room temperature, 30 min; GST-TFs on glutathione beads, 16-mer random dsDNA library, 0.1% formaldehyde crosslink after washing; high values mean tight binding
# FLI1 = target: T1, FLI1 (Homo sapiens, UniProt Q01543 1-452); settings: protein: recombinant; tags: N-terminal GST; dsDNA, one strand shown
# T1 sequence: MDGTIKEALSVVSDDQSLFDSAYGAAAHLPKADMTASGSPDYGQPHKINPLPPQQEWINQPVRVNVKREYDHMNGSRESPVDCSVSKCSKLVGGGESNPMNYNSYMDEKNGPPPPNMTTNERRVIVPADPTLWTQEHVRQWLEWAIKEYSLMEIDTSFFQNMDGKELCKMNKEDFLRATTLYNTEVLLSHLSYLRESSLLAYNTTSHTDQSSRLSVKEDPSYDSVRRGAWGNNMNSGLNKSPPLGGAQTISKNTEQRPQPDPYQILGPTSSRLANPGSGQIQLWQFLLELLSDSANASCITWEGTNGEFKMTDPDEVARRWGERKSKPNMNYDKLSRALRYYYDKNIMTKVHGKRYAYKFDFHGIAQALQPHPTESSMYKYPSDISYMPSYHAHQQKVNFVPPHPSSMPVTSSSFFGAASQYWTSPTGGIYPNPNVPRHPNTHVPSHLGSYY
# How it was run: (§1)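 Each value of binding signal is a hexamer's read frequency for a factor divided by the same hexamer's frequency in the tag-only sample. Barcoded, bead-captured GST fusions of human transcription factors made in yeast were pooled with that sample and incubated with 200 nmole of a random double-stranded 16-mer DNA library in Tris/NaCl/DTT/glycerol buffer at room temperature for 30 min. Washing, 0.1% formaldehyde crosslinking, proximity ligation, PCR and Illumina NextSeq500 sequencing followed.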
# ELK1 = target: T2, ELK1 (Homo sapiens, UniProt P19419 1-428); settings: protein: recombinant; tags: N-terminal GST; dsDNA, one strand shown
# T2 sequence: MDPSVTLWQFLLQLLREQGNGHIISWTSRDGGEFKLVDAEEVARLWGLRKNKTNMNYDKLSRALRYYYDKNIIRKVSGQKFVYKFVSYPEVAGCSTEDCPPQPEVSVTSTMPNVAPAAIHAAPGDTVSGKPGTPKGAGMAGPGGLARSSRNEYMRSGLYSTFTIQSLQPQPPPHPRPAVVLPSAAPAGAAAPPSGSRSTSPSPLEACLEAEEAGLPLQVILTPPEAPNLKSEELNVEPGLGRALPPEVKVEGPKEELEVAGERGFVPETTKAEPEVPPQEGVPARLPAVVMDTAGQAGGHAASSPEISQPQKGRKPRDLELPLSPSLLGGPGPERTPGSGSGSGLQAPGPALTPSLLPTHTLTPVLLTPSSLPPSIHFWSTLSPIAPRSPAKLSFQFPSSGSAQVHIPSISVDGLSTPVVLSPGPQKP
# How it was run: as §1
# GABPA = target: T3, GABPA (Homo sapiens, UniProt Q06546 1-454); settings: protein: recombinant; tags: N-terminal GST; dsDNA, one strand shown
# T3 sequence: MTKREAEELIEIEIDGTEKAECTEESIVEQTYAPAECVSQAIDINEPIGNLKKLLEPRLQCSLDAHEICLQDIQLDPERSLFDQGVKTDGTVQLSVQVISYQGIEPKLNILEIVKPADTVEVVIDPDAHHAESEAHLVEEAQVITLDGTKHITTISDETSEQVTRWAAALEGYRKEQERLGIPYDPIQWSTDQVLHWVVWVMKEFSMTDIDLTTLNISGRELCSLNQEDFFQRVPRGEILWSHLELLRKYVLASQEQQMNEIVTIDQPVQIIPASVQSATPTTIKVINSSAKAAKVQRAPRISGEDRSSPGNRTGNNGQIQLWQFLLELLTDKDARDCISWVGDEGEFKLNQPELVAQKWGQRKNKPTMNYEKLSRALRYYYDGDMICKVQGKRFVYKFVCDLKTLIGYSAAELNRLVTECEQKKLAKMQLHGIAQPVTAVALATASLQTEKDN
# How it was run: as §1
# ELF1 = ELF1 (Homo sapiens, UniProt P32519 1-619); settings: protein: recombinant; tags: N-terminal GST; dsDNA, one strand shown
# Chain of ELF1 (P32519 whole entry): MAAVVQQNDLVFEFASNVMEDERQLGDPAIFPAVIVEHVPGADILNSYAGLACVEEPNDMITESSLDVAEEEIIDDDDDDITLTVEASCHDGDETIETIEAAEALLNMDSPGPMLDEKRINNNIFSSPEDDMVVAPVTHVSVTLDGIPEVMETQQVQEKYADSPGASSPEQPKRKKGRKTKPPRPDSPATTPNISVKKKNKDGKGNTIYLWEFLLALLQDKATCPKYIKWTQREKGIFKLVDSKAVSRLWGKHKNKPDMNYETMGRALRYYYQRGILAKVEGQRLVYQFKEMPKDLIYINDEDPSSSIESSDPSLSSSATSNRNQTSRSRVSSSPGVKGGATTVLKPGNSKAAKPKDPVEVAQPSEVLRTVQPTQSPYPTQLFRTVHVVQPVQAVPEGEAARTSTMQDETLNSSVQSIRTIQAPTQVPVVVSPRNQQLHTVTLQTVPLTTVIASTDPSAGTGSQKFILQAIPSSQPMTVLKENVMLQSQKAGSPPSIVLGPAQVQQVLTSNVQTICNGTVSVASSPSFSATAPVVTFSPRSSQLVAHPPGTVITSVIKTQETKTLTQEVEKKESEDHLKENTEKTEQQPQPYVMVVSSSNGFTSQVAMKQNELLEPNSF
# How it was run: as §1
# EHF = target: T4, EHF (Homo sapiens, UniProt Q9NZC4 1-300); settings: protein: recombinant; tags: N-terminal GST; dsDNA, one strand shown
# T4 sequence: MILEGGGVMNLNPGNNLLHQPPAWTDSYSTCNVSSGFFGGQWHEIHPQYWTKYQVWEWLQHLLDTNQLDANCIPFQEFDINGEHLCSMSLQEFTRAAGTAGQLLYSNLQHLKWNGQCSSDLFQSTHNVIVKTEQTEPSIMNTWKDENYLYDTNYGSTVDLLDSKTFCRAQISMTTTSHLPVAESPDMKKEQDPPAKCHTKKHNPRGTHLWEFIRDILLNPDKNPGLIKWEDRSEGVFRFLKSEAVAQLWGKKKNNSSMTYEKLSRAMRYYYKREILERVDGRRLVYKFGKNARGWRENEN
# How it was run: as §1
# SPI1 = SPI1 (Homo sapiens, UniProt P17947 1-270); settings: protein: recombinant; tags: N-terminal GST; dsDNA, one strand shown
# How it was run: as §1
# ELK3 = target: T5, ELK3 (Homo sapiens, UniProt P41970 1-407); settings: protein: recombinant; tags: N-terminal GST; dsDNA, one strand shown
# T5 sequence: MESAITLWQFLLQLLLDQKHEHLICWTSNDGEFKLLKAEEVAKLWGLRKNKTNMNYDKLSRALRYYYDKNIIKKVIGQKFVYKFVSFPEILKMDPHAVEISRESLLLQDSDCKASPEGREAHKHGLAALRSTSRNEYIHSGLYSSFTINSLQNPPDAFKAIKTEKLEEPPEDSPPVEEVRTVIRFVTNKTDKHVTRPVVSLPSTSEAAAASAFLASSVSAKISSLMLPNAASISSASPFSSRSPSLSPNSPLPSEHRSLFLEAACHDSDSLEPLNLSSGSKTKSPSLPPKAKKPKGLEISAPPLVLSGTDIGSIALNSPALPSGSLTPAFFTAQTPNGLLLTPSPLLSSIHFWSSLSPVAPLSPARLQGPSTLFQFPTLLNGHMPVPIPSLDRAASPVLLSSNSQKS
# How it was run: as §1
# ETV5 = ETV5 (Homo sapiens, UniProt P41161 1-510); settings: protein: recombinant; tags: N-terminal GST; dsDNA, one strand shown
# Chain of ETV5 (P41161 whole entry): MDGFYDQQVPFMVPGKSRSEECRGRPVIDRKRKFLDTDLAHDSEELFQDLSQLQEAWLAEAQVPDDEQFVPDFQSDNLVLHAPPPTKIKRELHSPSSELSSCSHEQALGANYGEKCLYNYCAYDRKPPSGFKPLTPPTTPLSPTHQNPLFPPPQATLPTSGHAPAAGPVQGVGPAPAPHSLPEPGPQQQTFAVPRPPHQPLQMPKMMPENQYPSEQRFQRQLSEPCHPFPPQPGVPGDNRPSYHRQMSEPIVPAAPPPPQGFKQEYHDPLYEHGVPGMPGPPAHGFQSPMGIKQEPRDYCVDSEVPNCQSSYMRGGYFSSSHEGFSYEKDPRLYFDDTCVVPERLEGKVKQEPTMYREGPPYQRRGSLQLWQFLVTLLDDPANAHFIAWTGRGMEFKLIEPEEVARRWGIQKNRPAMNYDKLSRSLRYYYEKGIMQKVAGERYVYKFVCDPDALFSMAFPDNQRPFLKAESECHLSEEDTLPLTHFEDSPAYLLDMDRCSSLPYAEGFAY
# How it was run: as §1
# HSF1 = HSF1 (Homo sapiens, UniProt Q00613 1-529); settings: protein: recombinant; tags: N-terminal GST; chain copies: 3; dsDNA, one strand shown
# Chain of HSF1 (Q00613 whole entry): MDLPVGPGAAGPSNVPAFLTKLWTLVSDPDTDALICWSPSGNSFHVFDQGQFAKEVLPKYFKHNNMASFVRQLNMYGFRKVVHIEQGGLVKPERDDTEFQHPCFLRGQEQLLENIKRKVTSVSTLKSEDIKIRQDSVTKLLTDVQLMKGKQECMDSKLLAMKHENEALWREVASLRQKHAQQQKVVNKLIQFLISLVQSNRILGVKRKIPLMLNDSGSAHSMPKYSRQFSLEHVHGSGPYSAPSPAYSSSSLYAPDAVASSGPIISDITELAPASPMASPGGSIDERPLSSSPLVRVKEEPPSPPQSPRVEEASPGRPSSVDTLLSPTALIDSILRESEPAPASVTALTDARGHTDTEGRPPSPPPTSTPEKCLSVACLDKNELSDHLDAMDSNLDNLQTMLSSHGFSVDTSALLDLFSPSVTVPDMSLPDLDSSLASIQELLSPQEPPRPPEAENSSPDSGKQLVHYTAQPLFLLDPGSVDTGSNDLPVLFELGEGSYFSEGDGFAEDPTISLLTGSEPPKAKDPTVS
# How it was run: as §1
# SPIC = target: T6, SPIC (Homo sapiens, UniProt Q8N5J4 1-248); settings: protein: recombinant; tags: N-terminal GST; dsDNA, one strand shown
# T6 sequence: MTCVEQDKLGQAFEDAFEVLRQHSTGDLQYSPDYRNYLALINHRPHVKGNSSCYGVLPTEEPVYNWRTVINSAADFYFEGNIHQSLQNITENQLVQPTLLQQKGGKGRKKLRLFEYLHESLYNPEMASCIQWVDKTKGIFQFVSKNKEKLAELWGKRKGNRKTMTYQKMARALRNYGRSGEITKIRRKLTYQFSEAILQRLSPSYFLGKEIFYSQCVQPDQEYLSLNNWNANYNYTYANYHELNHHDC
# How it was run: as §1
# ELF4 = ELF4 (Homo sapiens, UniProt Q99607 1-663); settings: protein: recombinant; tags: N-terminal GST; dsDNA, one strand shown
# Chain of ELF4 (Q99607 whole entry): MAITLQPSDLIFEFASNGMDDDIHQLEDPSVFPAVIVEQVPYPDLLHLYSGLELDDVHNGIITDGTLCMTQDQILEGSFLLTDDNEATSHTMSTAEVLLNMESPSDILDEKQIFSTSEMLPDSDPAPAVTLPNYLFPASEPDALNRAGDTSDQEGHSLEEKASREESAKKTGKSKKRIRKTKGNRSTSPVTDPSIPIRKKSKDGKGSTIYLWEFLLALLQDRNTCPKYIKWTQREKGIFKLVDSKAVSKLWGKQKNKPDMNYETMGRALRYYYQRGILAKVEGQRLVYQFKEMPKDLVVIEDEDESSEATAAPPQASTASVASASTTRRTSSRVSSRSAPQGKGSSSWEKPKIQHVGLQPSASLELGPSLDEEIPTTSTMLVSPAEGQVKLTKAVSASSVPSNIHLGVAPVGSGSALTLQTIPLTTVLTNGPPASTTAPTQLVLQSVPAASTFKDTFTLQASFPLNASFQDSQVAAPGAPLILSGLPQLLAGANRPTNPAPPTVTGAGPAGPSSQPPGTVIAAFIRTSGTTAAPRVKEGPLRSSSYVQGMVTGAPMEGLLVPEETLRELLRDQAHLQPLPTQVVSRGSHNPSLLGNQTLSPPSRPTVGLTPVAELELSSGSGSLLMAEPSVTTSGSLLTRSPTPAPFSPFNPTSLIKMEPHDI
# How it was run: as §1
# ELK4 = target: T7, ELK4 (Homo sapiens, UniProt P28324-2 1-405); settings: protein: recombinant; tags: N-terminal GST; dsDNA, one strand shown
# T7 sequence: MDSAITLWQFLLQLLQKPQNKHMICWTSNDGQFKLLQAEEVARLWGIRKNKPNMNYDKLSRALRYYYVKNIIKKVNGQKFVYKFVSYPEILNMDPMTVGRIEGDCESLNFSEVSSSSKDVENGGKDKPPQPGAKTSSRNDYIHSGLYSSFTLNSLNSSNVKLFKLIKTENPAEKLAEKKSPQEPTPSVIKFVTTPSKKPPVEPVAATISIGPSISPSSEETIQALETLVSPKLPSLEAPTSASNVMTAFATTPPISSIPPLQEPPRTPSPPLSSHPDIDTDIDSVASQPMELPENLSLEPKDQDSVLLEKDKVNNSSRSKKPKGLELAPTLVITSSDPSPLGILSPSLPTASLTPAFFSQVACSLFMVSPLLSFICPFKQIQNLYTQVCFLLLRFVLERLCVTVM
# How it was run: as §1
# ETV2 = target: T8, ETV2 (Homo sapiens, UniProt O00321 1-342); settings: protein: recombinant; tags: N-terminal GST; dsDNA, one strand shown
# T8 sequence: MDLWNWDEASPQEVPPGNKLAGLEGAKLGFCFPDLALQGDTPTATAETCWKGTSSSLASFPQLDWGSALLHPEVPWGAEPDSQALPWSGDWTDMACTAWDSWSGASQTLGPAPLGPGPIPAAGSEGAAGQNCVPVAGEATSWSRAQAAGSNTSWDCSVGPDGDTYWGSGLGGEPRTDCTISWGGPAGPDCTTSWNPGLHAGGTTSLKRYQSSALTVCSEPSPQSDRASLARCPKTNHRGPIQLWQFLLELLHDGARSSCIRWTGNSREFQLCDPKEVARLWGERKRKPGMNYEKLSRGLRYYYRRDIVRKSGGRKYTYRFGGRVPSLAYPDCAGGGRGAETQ
# How it was run: as §1
# ELF3 = target: T9, ELF3 (Homo sapiens, UniProt P78545 1-371); settings: protein: recombinant; tags: N-terminal GST; dsDNA, one strand shown
# T9 sequence: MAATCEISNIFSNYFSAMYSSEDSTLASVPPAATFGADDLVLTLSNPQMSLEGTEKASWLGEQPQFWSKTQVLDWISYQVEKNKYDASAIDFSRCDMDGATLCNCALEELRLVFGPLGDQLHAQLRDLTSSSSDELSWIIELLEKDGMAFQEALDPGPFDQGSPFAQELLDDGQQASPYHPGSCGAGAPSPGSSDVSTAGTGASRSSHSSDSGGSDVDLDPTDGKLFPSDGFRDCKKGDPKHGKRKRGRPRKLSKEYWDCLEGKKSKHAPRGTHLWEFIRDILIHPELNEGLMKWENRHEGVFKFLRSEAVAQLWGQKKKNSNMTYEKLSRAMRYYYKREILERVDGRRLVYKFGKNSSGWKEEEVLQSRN
# How it was run: as §1
# CRX = CRX (Homo sapiens, UniProt O43186 1-299); settings: protein: recombinant; tags: N-terminal GST; dsDNA, one strand shown
# Chain of CRX (O43186 whole entry): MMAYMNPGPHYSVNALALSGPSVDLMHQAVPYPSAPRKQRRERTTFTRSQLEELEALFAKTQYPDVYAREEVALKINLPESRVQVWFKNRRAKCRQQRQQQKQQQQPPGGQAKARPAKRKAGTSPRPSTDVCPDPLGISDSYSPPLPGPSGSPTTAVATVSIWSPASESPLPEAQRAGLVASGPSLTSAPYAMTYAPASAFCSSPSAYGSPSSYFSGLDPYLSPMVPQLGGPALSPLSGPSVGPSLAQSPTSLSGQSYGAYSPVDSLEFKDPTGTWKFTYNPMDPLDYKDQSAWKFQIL
# How it was run: as §1
sequence,measurement,setting,value
TGATCA,binding signal,FLI1,"1.04 fold enrichment (6-mer frequency, TF over GST control)"
same,binding signal,ELK1,"1.05 fold enrichment (6-mer frequency, TF over GST control)"
same,binding signal,GABPA,"1.03 fold enrichment (6-mer frequency, TF over GST control)"
same,binding signal,ELF1,"1.07 fold enrichment (6-mer frequency, TF over GST control)"
same,binding signal,EHF,"1.08 fold enrichment (6-mer frequency, TF over GST control)"
same,binding signal,SPI1,"1.02 fold enrichment (6-mer frequency, TF over GST control)"
same,binding signal,ELK3,"1.18 fold enrichment (6-mer frequency, TF over GST control)"
same,binding signal,ETV5,"1.02 fold enrichment (6-mer frequency, TF over GST control)"
same,binding signal,HSF1,"1.08 fold enrichment (6-mer frequency, TF over GST control)"
same,binding signal,SPIC,"1.16 fold enrichment (6-mer frequency, TF over GST control)"
same,binding signal,ELF4,"1.1 fold enrichment (6-mer frequency, TF over GST control)"
same,binding signal,ELK4,"1.02 fold enrichment (6-mer frequency, TF over GST control)"
same,binding signal,ETV2,"1.1 fold enrichment (6-mer frequency, TF over GST control)"
same,binding signal,ELF3,"1.03 fold enrichment (6-mer frequency, TF over GST control)"
same,binding signal,CRX,"1.18 fold enrichment (6-mer frequency, TF over GST control)"
